Assay outcomes as filed in PubChem.
In the library only some 14% were active in any assay of this set; here they are far more common.
Pf growth 96h: inhibits malaria parasite growth, 96 h | 6.9% of 320,000 active | P. falciparum luciferase reporter growth, 96 h | Potency, µM (doses to about 28.7 µM), without a hit: at the top dose activity change, negative = inhibition, most hits filed as inhibitors; further: potency means the concentration at half of the fitted maximal effect
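Luminescence readout: decreased luciferase signal marks inhibited growth of reporter-expressing P. falciparum in infected red cells (2% hematocrit, 0.05% parasitemia final), exposed to compound two generations (96 h, 37 C, 5% CO2).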
Pf growth 48h: inhibits P. falciparum growth in the first generation, 48 h; P. falciparum luciferase growth in erythrocytes, 48 h; Potency, µM (series often up to 28.7 µM), for inactives: at the top dose activity change, negative = inhibition, most hits filed as inhibitors; 5.9% of 310,000 active; AID 504832; further: potency means the concentration at half of the fitted maximal effect
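Luciferase-expressing parasites in RBCs, 2% Hct / 0.1% parasitemia final; RPMI 1640 + 0.5% Albumax; 37 C, 5% CO2, one generation; luminescence read-out, lower signal = inhibition.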
Giardia FBPA inh: inhibitors of Giardia lamblia fructose-1,6-bisphosphate aldolase; purified Giardia FBPA; Potency, µM (top dose mostly 59.6 µM), for the others: at the top dose activity, negative = inhibition, usual class: inhibitors; 0.71% of 290,000 active; further: potency means the concentration at half of the fitted maximal effect; nearly all actives have a fitted effect of over 55% in size
Target sequence (A8B2U2 whole entry, looked up): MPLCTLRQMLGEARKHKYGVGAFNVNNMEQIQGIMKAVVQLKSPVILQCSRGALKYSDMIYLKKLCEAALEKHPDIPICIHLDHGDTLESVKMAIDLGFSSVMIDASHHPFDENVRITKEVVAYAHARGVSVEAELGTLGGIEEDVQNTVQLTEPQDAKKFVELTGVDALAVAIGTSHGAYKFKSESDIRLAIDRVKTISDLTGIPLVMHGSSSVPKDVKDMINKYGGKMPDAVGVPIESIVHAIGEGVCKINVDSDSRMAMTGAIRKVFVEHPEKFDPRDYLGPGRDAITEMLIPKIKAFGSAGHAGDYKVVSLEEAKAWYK
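40 nM FBPA preincubated 10 min at RT with compound (up to 57.5 uM final), then substrate plus GAPDH/TPI/NAD/arsenate coupling and diaphorase/resazurin added. Fluorescence read after 20 min at RT, 525/598 nm.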
HCMV inh: inhibitors of human cytomegalovirus; 4.5% of 410,000 active; AID 1259415; activity change, negative = inhibition, % at 57.5 µM; HFF cells, HCMV-luciferase reporter, 72 h; hits give low values; in the data active means activity change below about -60%; inconclusive means no clear call, values can overlap the other calls; inactive means above about -39%
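Human foreskin fibroblasts infected with luciferase-reporter HCMV at MOI 1 PFU/cell, compounds at two doses. Luciferase measured 72 h post infection; normalized to buffer-only basal and Salinomycin (10uM) controls.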
Sm TGR inh: S. mansoni TGR enzyme inhibition; Q962Y6; purified TGR, DTNB reduction, TNB absorbance 405 nm; Potency, µM (doses to about 114 µM), for the others: top-dose activity change, negative = inhibition, actives largely listed as inhibitors; 3% of 360,000 active; AID 485364; further: potency means the concentration at half of the fitted maximal effect; nearly all actives have a fitted effect of over 60% in size
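Kinetic colorimetric format: TGR-catalysed, NADPH-driven DTNB reduction monitored via TNB absorbance. Enzyme dispensed at 20 nM; compound exposure 15 min at room temperature before reaction start.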
* = called active by the depositor; ? = inconclusive; . = no result given; [ ] = remark or other dose. Unless noted, the call rests on the fitted dose curve; in most records, active means well fitted curve in the direction sought with a large enough effect; inconclusive means small, poorly fitted or top-dose-only effect, or another doubt; inactive means no such curve, though single readings can be large; an effect the other way counts as inactive or inconclusive. On the % scale 0 is the no-effect control and ±100 the full control effect.

SMILES	Pf growth 96h	Pf growth 48h	Giardia FBPA inh	HCMV inh	Sm TGR inh
CC1CCN(C(=O)c2cc3ccccc3cc2O)CC1	?	?	.	32.9	2.1%
O=c1[nH]c(C2CCN(S(=O)(=O)Cc3ccccc3)CC2)nc2c1nnn2Cc1ccccc1	13.2%	9.28µM*	-6.1%	-10.0	-15.4%
CNC1CC(N)[C@H](O)[C@@H](O[C@@H]2OC(CO)C3OC4(OC(C(N)CO)C(O)C(O)C4O)O[C@@H]3[C@H]2O)C1O (some centres undefined)	14.2%	-5.3%	-1.8%	.	.
Nc1ccc2oc(C3CCCCC3)nc2c1	?	91.4%	-14.1%	85.1	-4.5%[57.1 µM]
O=C(CSc1ccc(-c2ccco2)nn1)c1cccc([N+](=O)[O-])c1	13.1µM*	?	-11.6%	-35.4	?
CCCCn1c(SCC(=O)c2c(N)n(C3CC3)c(=O)[nH]c2=O)nc2cc(S(N)(=O)=O)ccc21	?	14.9%	.	46.6	2.7%
OCCC1CN(C2CCC2)CCN1Cc1ccc(F)c(F)c1 (centres undefined)	11.7µM*	-1.4%	5.8%	6.9	-16.6%
Cc1ccc(C)c(S(=O)(=O)N2CCCOC2CNC(=O)C(=O)NCCC2=CCCCC2)c1 (centres undefined)	-23.0%	-29.1%	0.0%	-66.9*	-1.5%
Cc1cccc(OCc2n(CC(=O)OC3CC(C)CCC3C(C)C)c3ccccc3[n+]2C)c1 (centres undefined)	2.2%	2.33µM*	3.2%	.	6.3%
COC(=O)CCCCCCCCCC[N+]1(C)CCCCC1	52.4%	3.7µM*	4.6%	-6.8	-13.0%
O=C(NC1CC1)c1sc2ccccc2c1Cl	0.0%	65.6%	.	68.7	5.8%
O=C1C(Cl)=C(NCCc2ccccc2)C(=O)c2ccccc21	.	.	.	-64.0*	.
Cc1ccc(N=Cc2cccc(O)c2O)c(C)c1	11.7µM*	?	?	98.3	-0.8%
CC(=O)NCc1ccc2[nH]c(C)cc2c1	-0.1%	14.4%	?	33.4	39.8µM*
Cc1ccc(C)n1C1C(=O)N(Cc2ccc(C(F)(F)F)cc2)c2ccc(OC(F)(F)F)cc21 (centres undefined)	.	.	.	0.8	.
CCO[C@@H]1OC(C(=O)NCc2nc3ccccc3[nH]2)=C[C@H](c2csc3ccccc23)[C@H]1CCCO	13.1µM*	?	0.1%	-12.7	-6.3%
O=C(NCCCCCCNC(=O)OCc1ccccc1)OCc1ccccc1	.	.	.	-8.8	.
Cn1c(=O)c2c(SCc3ccccc3)nc(-c3ccco3)nc2n(C)c1=O	-17.9%	14.9%	0.4%	.	-12.2%
Cc1ccc(Cl)cc1N1CCN(C(=O)C2CCN(S(=O)(=O)c3cccnc3)CC2)CC1	?	.	-1.4%	-30.3	-6.5%
Cc1ccc(F)cc1-c1ccc(C(=O)N=C(N)N)o1	.	.	0.0%	.	.
Cc1cccc(-c2cnc(C(O)c3ccc(-c4ccccc4)cc3)[nH]2)c1 (centres undefined)	.	.	.	10.9	.
O=C(CCS(=O)(=O)c1ccc(Br)cc1)Nc1ccccc1Cl	0.0%	3.7%	14.1%	-10.0	4.0%
CCCCCOc1ccc(/C(C)=N/NC2=NCCN2)cc1	11.7µM*	7.38µM*	-13.8%	12.6	-0.5%
NC(=O)C1CCN(c2nc(-c3ccccc3Cl)cs2)CC1	6.2%	?	.	.	.
Cc1ccc(NC(=O)/C(=C\c2cccs2)NC(=O)c2ccccc2)cc1	7.38µM*	?	6.9%	?	1.6%
SMILES	Pf growth 96h	Pf growth 48h	Giardia FBPA inh	HCMV inh	Sm TGR inh
O=C1CC(c2ccc(Cl)cc2)CC(O)=C1C=NCCO (centres undefined)	61.9%	19.4%	-5.5%	9.8	1.6%
Cc1ccc(C)c(OCCC(=O)Nc2cc(S(=O)(=O)N3CCCCC3)ccc2C)c1	.	.	.	-21.8	.
CC1CC(NC2=NCCS2)CC(C)(C)C1 (centres undefined)	?	?	6.6%	-66.2*	0.3%
CCOC(=O)C1CCCN(S(=O)(=O)c2cc(Br)cc3c2N(C(C)=O)CC3)C1 (centres undefined)	?	3.7µM*	3.9%	?	-3.3%
Cc1onc(C(=O)N2CCN(Cc3ccccc3)CC2)c1[N+](=O)[O-]	14.7µM*	-16.1%	-0.6%	-1.4	-11.9%
COc1ccc(C2NC(=O)NC(O)(C(F)(F)F)C2C(=O)c2ccc(F)cc2)cc1 (centres undefined)	.	-10.4%	4.7%	9.3	44.7µM*
O=[N+]([O-])c1ccc(Oc2ccc(S(=O)(=O)N3CCCCC3)cc2)cc1	24.2%	-6.9%	-7.8%	-63.3*	-3.1%
COc1ccc(CCN(C)C(=O)CN2C(=O)NC3(CCCCC3C)C2=O)cc1OC (centres undefined)	-1.4%	-17.1%	.	2.7	2.6%
CCN1C(=O)[C@H]2[C@H]3CN=C(SC)N3[C@@](Cc3ccccc3)(C(=O)OC)[C@H]2C1=O	.	.	.	-1.5	.
CC(C)c1nnc(NC(=O)CCC(=O)NCC2CCCO2)s1 (centres undefined)	2.08µM*	3.5%	-2.9%	21.7	7.8%
CCCc1nc2ccccc2c(=O)n1/N=C/c1c(C)[nH]n(-c2ccc(C)cc2)c1=O	3.7µM*	-28.9%	?	-12.4	-10.4%
C/C(=N\Nc1ccc(Cl)c(Cl)c1)c1ccc(-n2ccnc2)cc1	4.65µM*	11.7µM*	1.3%	-18.4	-16.4%
CCCCN(C)CCNC(=O)c1nn(-c2ccc(OC)cc2)c(=O)c2c1c1ccccc1n2C	2.62µM*	?	2.6%	?	-0.2%
O=C(NCc1ccco1)c1ccc(COc2cccc3ccccc23)cc1	7.38µM*	7.38µM*	-3.3%	?	3.7%
CCCC(=O)N1CCN(c2ccc(NC(=O)c3ccc(Br)o3)cc2)CC1	.	-29.5%	-8.3%	-10.3	-3.3%
COc1ccc(N2CCC(CNC(=O)Nc3ccc(OC)cc3OC)C2)cc1 (centres undefined)	-6.7%	?	?	-80.1*	44.7µM*
O=[N+]([O-])c1cccc(N/N=C/c2cc([N+](=O)[O-])ccc2O)c1	2.7%	-12.7%	0.6%	-9.2	-3.3%
Cc1ccccc1NC(=O)Cn1nnc(C(=O)NCc2cccs2)c1N	.	.	.	-0.9	4.2%
COc1cc(NC(=O)CC(C)S(=O)(=O)c2ccc3c(c2)CCN3C(C)=O)cc(OC)c1OC (centres undefined)	.	.	.	0.1	-0.9%
O=C(CN1CCCc2ccccc21)N/N=C/c1c(O)ccc2ccccc12	?	?	-8.1%	-98.3*	-8.4%
COc1ccc(NS(=O)(=O)c2cc(NC(=O)c3ccccc3F)ccc2N2CCCC2)cc1	?	?	-0.6%	?	4.9%
CCc1nnc(NS(=O)(=O)c2ccc(NC(=O)/C=C/c3ccccc3Cl)cc2)s1	16.9%	-4.4%	16.6%	-16.1	.
Cc1ccc2cc3cc(C(=O)NCCCN4CCCC4=O)oc3nc2c1	?	2.62µM*	-2.2%	?	-9.9%
N#CC1=C2SCN(Cc3ccccc3)CN2C(=O)CC1c1cccs1 (centres undefined)	-21.9%	.	?	9.5	-35.3%
O=C(Nc1nc2c(Br)cc(Br)cc2c(=O)s1)C1CCC1	25.0%	2.33µM*	-0.5%	19.6	-8.3%
